The values below come from PubChem BioAssay (NCATS).

The structures appear in SMILES notation. Values joined by “and” are separate entries in the source; they are usually repeats but may differ in a detail not shown here. Equal entries are not always repeated. Results filed as inconclusive are left out. Where a structure was tested more than once in an assay, its records may differ in their call. Active and inactive are the calls of the source. Calls follow the shape of the dose curve; as a rule, active = well fitted inhibition curve with a large enough effect; inconclusive = small, poorly fitted or top-dose-only effect; inactive = flat fitted curve, though single readings scatter.

One assay deals with CRL-7250. Nature of the assay: Cytotoxic Profiling of Annotated Libraries Using Quantitative High-Throughput Screening (AID 1296008). As to conditions: Five cell lines viability, CellTiter-Glo ATP luminescence, 48-72 h; max response: stronger effect = lower value. In a few lines: (§1)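 Compounds were pin-transferred onto cells and incubated 48 or 72 hr at 37 degree Celsius, 95% humidity. CellTiter-Glo was added, plates sat 10 min at room temperature, then ATP-coupled luminescence was imaged as the viability read-out.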

In assay [1] the test system is HaCat. The assay is described as above. Particulars: Five cell lines viability, CellTiter-Glo ATP luminescence, 48-72 h; max response: stronger effect = lower value. The procedure, abridged:
as §1

For a further assay, the system named is KB-3-1. Described as above. Particulars: Five cell lines viability, CellTiter-Glo ATP luminescence, 48-72 h; max response: stronger effect = lower value. In a few lines:
as §1
A general note: Cellular ATP, detected with luciferase, serves as a proxy for viable cell number.

In a further assay the test system is NIH3T3. The description is as above. As to conditions: Five cell lines viability, CellTiter-Glo ATP luminescence, 48-72 h; max response: stronger effect = lower value. In a few lines:
as §1

Another assay deals with MCC-13. In words: qHTS assay to identify novel small-molecules to repurpose for Merkel cell carcinoma treatment (AID 1296009). As to conditions: MCC and control cell lines, CellTiter-Glo viability, 72 h; series mostly up to 46 µM. The procedure, abridged:
(§2)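 Luminescence from CellTiter-Glo, read 10 min after addition at room temperature, reported viability following a 72 hr, 37 degree celsius treatment with NPC or MIPE compounds in titration; values normalized to plate controls.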

The subject of another assay is MCC-26. The assay is described as above. Particulars: MCC and control cell lines, CellTiter-Glo viability, 72 h; series mostly up to 46 µM. In a few lines:
as §2

A further assay concerns MKL-1. The description is as above. As to conditions: MCC and control cell lines, CellTiter-Glo viability, 72 h; series mostly up to 46 µM. In a few lines: as §2
For a further assay, the system named is HEK293. In words: Cytotoxic Profiling of Annotated Libraries Using Quantitative High-Throughput Screening (AID 1296008). Particulars: Five cell lines viability, CellTiter-Glo ATP luminescence, 48-72 h; max response: stronger effect = lower value. In a few lines: as §1
The test system of assay [2] is HACAT. In words: qHTS assay to identify novel small-molecules to repurpose for Merkel cell carcinoma treatment (AID 1296009). Particulars: MCC and control cell lines, CellTiter-Glo viability, 72 h; series mostly up to 44.8 µM. In a few lines: as §2
% is scaled to controls: 0 for no effect and ±100 for the full control effect; potency is read from the fitted curve at half-maximal effect.
Also: nearly all actives have a fitted effect of over 60% in size.

On to `OCCN1CCN(CCCN2c3ccccc3Sc3ccc(C(F)(F)F)cc32)CC1`, for which the max response in the assay with CRL-7250 was 1.65% (inactive); in the assay with HaCat [1], -28.3% (inactive) and -6.1% (inactive). The figures for the Potency in the assay with KB-3-1, in the assay on NIH3T3 and with MKL-1 were 20.6 µM (active), 13.2 µM (active) and 21.1 µM (active), respectively. Moreover, the Potency entry with MCC-13 and in the assay with MCC-26 was “inactive” in each case.

Consider `Clc1ccccc1C(c1ccccc1)(c1ccccc1)n1ccnc1`, for which the max response was -11.6% (inactive) and -17.2% (inactive) in the assay with CRL-7250; -12.4% (inactive) and -20.3% (inactive) with HaCat [1]. Besides, the Potency in the assay on HEK293 was 20.9 µM (active). The Potency result in the assay with MCC-13 and with MKL-1 was “inactive” each time.

Turning to `CN(C)CCCN1c2ccccc2CCc2ccc(Cl)cc21`, the max response with CRL-7250 was -24.3% (inactive); in the assay on NIH3T3 it was -22.1% (inactive). The Potency in the assay on HEK293 is 13.2 µM (active) and 8.41 µM (active). In addition, the compound was called inactive in the assay with HaCat [1] and with HACAT [2]. Besides, the Potency result with MCC-13, with MCC-26 and in the assay on MKL-1 was “inactive” each time.

Regarding `Cc1cn([C@H]2C=C[C@@H](CO)O2)c(=O)[nH]c1=O`, the max response in the assay on CRL-7250 is -12.9% (inactive) and -2.54% (inactive); in the assay on HEK293, -0.556% (inactive) and 1.63% (inactive); in the assay on HaCat [1], 4.4% (inactive) and -10.3% (inactive); with NIH3T3 it was 1.04% (inactive) and -9.57% (inactive). In addition, the compound was called inactive in the assay on KB-3-1. For the same compound, the Potency entry with MCC-13, in the assay on MCC-26 and with MKL-1 was “inactive” throughout.

Consider `COc1ccccc1N1CCN(CC(O)COc2cccc3ccccc23)CC1` (stereo unspecified), for which the max response in the assay on CRL-7250 is 4.67% (inactive); in the assay with HaCat [1] it was 3.01% (inactive); in the assay on KB-3-1, 9.55% (inactive); with NIH3T3 it was 0.0963% (inactive). The Potency entry in the assay on MCC-13, with MCC-26 and in the assay with MKL-1 was “inactive” in each case.

For the compound `OCCN(CCO)c1nc(N2CCCCC2)c2nc(N(CCO)CCO)nc(N3CCCCC3)c2n1`, the compound was classed as inactive in the assay on HACAT [2]. The Potency entry in the assay with MCC-13, in the assay with MCC-26 and in the assay on MKL-1 was “inactive” throughout.

Take `COC(=O)Nc1nc2ccc(C(=O)c3cccs3)cc2[nH]1`: the Potency in the assay with CRL-7250 is 46.9 nM (active) and 188 nM (active); in the assay on HEK293 it was 0.0944 µM (active); with NIH3T3, 0.168 µM (active); in the assay on MCC-13, 148 nM (active) and 266 nM (active); with MCC-26 it was 0.132 µM (active). Moreover, in the assay with HaCat [1], the max response is 3.37% (inactive) and -11.6% (inactive).

`COc1cc2c(c(OC)c1OC)-c1ccc(OC)c(=O)cc1[C@@H](NC(C)=O)CC2`: the Potency was 0.0188 µM (active) with HEK293; 23.1 nM (active) and 1 nM (active) in the assay on KB-3-1; 11.8 nM (active) in the assay on MCC-13. Further, the max response was -105% (inactive) with HEK293; -4.55% (inactive) and -18.6% (inactive) in the assay with HaCat [1]; -60% (inactive) in the assay on NIH3T3.

In the case of `COc1ccccc1OCCNCC(O)COc1cccc2[nH]c3ccccc3c12` (stereo unspecified), the max response in the assay on CRL-7250 was 3.53% (inactive) and -0.382% (inactive); in the assay on HaCat [1], -11.1% (inactive); in the assay on KB-3-1 it was 1.19% (inactive) and -0.545% (inactive); in the assay with NIH3T3 it was -1.47% (inactive) and -25.5% (inactive). Moreover, the call with HaCat [1] and with HACAT [2] was inactive. In addition, the Potency entry in the assay on MCC-13, with MCC-26 and in the assay on MKL-1 was “inactive” each time.

Take `CC1(CN2CCC(n3c(=O)[nH]c4ccccc43)CC2)OCc2ccccc2-n2cccc21` (stereo unspecified): the max response with CRL-7250 was -0.873% (inactive) and 0.74% (inactive); with HaCat [1], -8% (inactive); in the assay on NIH3T3, -0.569% (inactive) and -13.1% (inactive). Also, the result with HaCat [1] and with HACAT [2] was inactive. Besides, the Potency result in the assay with MCC-13 and with MKL-1 was “inactive” in each case.

Regarding `CN1C(C(=O)Nc2ccccn2)=C(O)c2ccccc2S1(=O)=O`, the max response in the assay with CRL-7250 is -1.73% (inactive) and 2.62% (inactive); with HEK293, 3.98% (inactive); in the assay with HaCat [1], 0.638% (inactive) and -49.2% (inactive); in the assay on KB-3-1 it was -1.54% (inactive) and -11.4% (inactive); with NIH3T3, 1.34% (inactive). Moreover, in the assay on MCC-13, the Potency entry is “inactive”. In addition, the Potency result in the assay with MKL-1 was “inactive and 10.5 µM (active)”.

`CC#C[C@]1(O)CC[C@H]2[C@@H]3CCC4=CC(=O)CCC4=C3[C@@H](c3ccc(N(C)C)cc3)C[C@@]21C`: the max response in the assay with CRL-7250 is -15.2% (inactive); in the assay on HaCat [1] it was -29.4% (inactive) and -8.42% (inactive); in the assay with KB-3-1, -19.9% (inactive); in the assay on NIH3T3, -20.2% (inactive) and -3.41% (inactive). The Potency with HEK293 is 9.35 µM (active); with MKL-1 it was “inactive and 105 nM (active)”. In the assay on MCC-13, the Potency entry was “inactive”.

Turning to `O=c1[nH]cc(F)c(=O)[nH]1`, the Potency was 11.8 µM (active) with HEK293; 3.76 µM (active) and 2.96 µM (active) in the assay on NIH3T3. Also, the Potency entry with MCC-13, with MCC-26 and with MKL-1 was “inactive” each time.

Turning to `Clc1ccc2c(c1)C(N1CCNCC1)=Nc1ccccc1O2`, the max response in the assay with CRL-7250 was -6.06% (inactive) and -6.64% (inactive) and -8.49% (inactive); with NIH3T3, 4.64% (inactive) and 1.82% (inactive) and -2.71% (inactive). Besides, the Potency with HEK293 was 20.6 µM (active). Also, the compound was called inactive in the assay with HaCat [1] and in the assay on HACAT [2]. Moreover, the Potency entry with MCC-13 and with MKL-1 was “inactive” throughout.

For `CN1CCN(C2=Nc3cc(Cl)ccc3Nc3ccccc32)CC1`, the max response is -7.49% (inactive) and -17.9% (inactive) in the assay on CRL-7250; 2.26% (inactive) with HaCat [1]; 6.37% (inactive) in the assay with KB-3-1. Also, the Potency in the assay on HEK293 is 13.3 µM (active). Also, in the assay with NIH3T3, the result was inactive. Moreover, the Potency result in the assay on MCC-13 and in the assay with MKL-1 was “inactive” each time.

On to `CN(C)C(=O)C(CCN1CCC(O)(c2ccc(Cl)cc2)CC1)(c1ccccc1)c1ccccc1`, for which the max response in the assay on CRL-7250 was -63.2% (inactive). Further, the Potency was 13.2 µM (active) and 10.6 µM (active) in the assay with HEK293; 20.9 µM (active) in the assay on KB-3-1. The Potency entry in the assay on MCC-13 and in the assay with MKL-1 was “inactive” each time.

On to `COc1nc(C)nc(Cl)c1NC1=NCCN1`, for which the max response is -8.35% (inactive) in the assay with CRL-7250; -5.08% (inactive) and -4.05% (inactive) in the assay on HEK293; -2.5% (inactive) and 2.31% (inactive) with NIH3T3. Moreover, the compound was classed as inactive with HaCat [1] and with HACAT [2]. The Potency entry in the assay with MCC-13 and in the assay on MKL-1 was “inactive” in each case.

On to `CNCCCC12CCC(c3ccccc31)c1ccccc12`, for which the Potency with HEK293 was 11.9 µM (active) and 16.6 µM (active). Moreover, the max response in the assay on HaCat [1] is -20.8% (inactive) and 4.86% (inactive); in the assay with KB-3-1, 3.46% (inactive). In addition, the Potency entry in the assay on MCC-13 and with MCC-26 was “inactive” throughout.

Regarding `C[C@@H]1CC(=O)NN=C1c1ccc(NN=C(C#N)C#N)cc1`, in the assay on CRL-7250, the compound was called inactive. Further, the Potency with HaCat [1] was 18.7 µM (active). Further, the max response was -5.36% (inactive) and -8.18% (inactive) in the assay on HaCat [1]; -4.37% (inactive) with KB-3-1. Also, the Potency entry in the assay with MCC-13 and in the assay on MKL-1 was “inactive” each time.

Turning to `COc1cc2nc(N3CCN(C(=O)C4COc5ccccc5O4)CC3)nc(N)c2cc1OC` (stereo unspecified), the max response with HaCat [1] was -6.13% (inactive); in the assay on NIH3T3, -16.5% (inactive). The compound was classed as inactive in the assay on HaCat [1], in the assay on NIH3T3 and with HACAT [2]. Also, the Potency entry in the assay with MCC-13, in the assay on MCC-26 and in the assay on MKL-1 was “inactive” each time.
